First the molecules themselves.
T1: UNK ZnF1-3 (human, UniProt Q9C0B0 31-174)
T1 sequence: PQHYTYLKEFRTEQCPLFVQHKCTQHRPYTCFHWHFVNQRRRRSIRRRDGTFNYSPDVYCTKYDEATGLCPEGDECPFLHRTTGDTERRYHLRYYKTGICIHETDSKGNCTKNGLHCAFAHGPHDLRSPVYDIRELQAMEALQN

B1: 86370578_86370698_3324_CDS_ENSMUSG00000021244_ENSMUST00000021670|mouse|control|control (ssRNA)
RNA: GGGAGUUCUACAGUCCGACGAUCUGGCCUCACAAACACCCUGUCCCGGUUGCCUUCUCCUCUGUUCAUUUUCUCACGACUGUCUUCUCUUCUACCCAUCAUUUUAUCAUGGAAAUCUUCUUGCUUGACCAGACCUGGACCACGCAACAGAGGAUUGAGCAUCA
B2: chr7:26236612:26236613:-_ENSG00000122566_ENST00000356674|hu_mus|motif|central (ssRNA)
RNA: GGGAGUUCUACAGUCCGACGAUCAACAAACAGCUUCUUCACAGUCACAUGGGCUCCUGGUUUUCCAGACUCCUCUCUUGCGGCAGCACGUUUUGGCUCAACUACCCUGCCAUCAAUGGAAUGGGGCCUUGCAGCCAUGGCAGCCAACAGAGGAUUGAGCAUCA
B3: chr1:163117127:163117128:-_ENSG00000143248_ENST00000313961|hu_mus|hu_hu_hu_mus_False|1_18 (ssRNA)
RNA: GGGAGUUCUACAGUCCGACGAUCUGCUACAAAGGAUGUAACUCAACUCACAGGGCAACUUUUGGAAGCCUGACCAGAUGACUACUUGAUUAGCUCCUUAUAAAAUUCAGAGCGCACAAAGCGAGGCAGAGAAUCCUUUUCCAUCAACAGAGGAUUGAGCAUCA
B4: chr16:45382771:45382772:-_ENSMUSG00000022661_ENSMUST00000163230|mus_mus|mus_mus_mus_hu_True|18_88 (ssRNA)
RNA: GGGAGUUCUACAGUCCGACGAUCCUGGGUCAUGUUAUAAGACAAAUGGAUAGGGAGGGCAUGCUUCUCAAAAAAUGUGAGCUAUUGUCUAAGACUAACAAUAUUUAUCUAGCUAUAUAAAAAUAAGAAAUGAAUAAGUUAAGACAACAGAGGAUUGAGCAUCA
B5: chr18:56819859:56819860:+_ENSG00000166562_ENST00000588875|hu_mus|hu_hu_hu_mus_True|38_38 (ssRNA)
RNA: GGGAGUUCUACAGUCCGACGAUCAACCUUGAUUACUCUGUGAACUAUCGGAAUGUCUCUUCCUUCAACCUUAAAAACAACUAUUUCACCAGCUCUGAUUGGGUCUUCCCGGAAAUUCGUGAGGAACAGCAGAUCUCCUCUGUGCAACAGAGGAUUGAGCAUCA
B6: 78791426_78796734_1209_CDS_ENSMUSG00000033088_ENSMUST00000109689|mouse|control|control (ssRNA)
RNA: GGGAGUUCUACAGUCCGACGAUCACUGCCAGAAUUCUCCUUCCUCUGGCCUGCUGUGUCUCCUCGGGCUGGGGACCUGGUGGCCUUUCGAGCACUGUCAGCUCUCAGUCCCUCCUGAGGCCUCCUUGGGAUCAUCUCUGUGAGCAACAGAGGAUUGAGCAUCA
B7: chr7:141450121:141450122:+_ENSG00000106028_ENST00000265304|hu_mus|hu_hu_hu_mus_True|28_98 (ssRNA)
RNA: GGGAGUUCUACAGUCCGACGAUCUCAUCCGUUCUAUUCCUUCUCUUUUGUCUGGUCACUCAGAAAUAUAAUGUUAUCAGCUAUGAUUGUUGUUGCUUGCCGCCUCACAUUAUUUUUAUCCAUGUACUCGCCAUAGUCCACUUUCAACAGAGGAUUGAGCAUCA
B8: 180848183_180848303_6210_CDS_ENSMUSG00000026494_ENSMUST00000161017|mouse|control|control (ssRNA)
RNA: GGGAGUUCUACAGUCCGACGAUCAUUGGACCUUUUCUUUUGGUUUUUGAGGCUCCUGCAUCUCCCUCCCACGGAGCUGCUGUUCUCGCUCAUGGAGUCCUGGGCUGAGGAUGCACUGCCGGUGGCCUCGCUGUCUCUCAUCAUCAACAGAGGAUUGAGCAUCA
B9: chr16:45382771:45382772:-_ENSMUSG00000022661_ENSMUST00000163230|mus_mus|mus_mus_mus_hu_True|38_68 (ssRNA)
RNA: GGGAGUUCUACAGUCCGACGAUCCUGGGUCAUGUUAUAAGACAAAUGGACAGGGAGGGCAUGCUUCUGUAAAGAUGUGAGCUAUUGUCUAAGACUAACAAUAUUGCUCUAGCUAUAAAAAUAAGUUAAAUGAAUAAGUUAAGACAACAGAGGAUUGAGCAUCA
B10: chr3:139078181:139078182:-_ENSG00000184432_ENST00000507777|hu_mus|FALSE|FALSE (ssRNA)
RNA: GGGAGUUCUACAGUCCGACGAUCCUGACUGGGUAAGUAAGUUCGGGCCAGGAAGGCAGCUUCUGGGAGUCUUCCUGUUCUGAUCAAGAGCUCUAGGCAAGCAUCAAGCUUGCCCUGUAAAAAAUAGCUCAUGAAUGCCACGUUCAACAGAGGAUUGAGCAUCA
B11: chr8:35894604:35894605:-_ENSMUSG00000031529_ENSMUST00000033929|mus_hu|FALSE|FALSE (ssRNA)
RNA: GGGAGUUCUACAGUCCGACGAUCCUAUAGCAAUGCUUUAUAGAAGACAAACAGCUUAUUUCUAGGCUGUCAGGGACUUCUAGAAUAUUGAUGUUGUUAUUAGAAACAAUCCUCUGUAAUCCAGUCCCAGGUUGAAAUCUGAUCCAACAGAGGAUUGAGCAUCA
B12: chr16:45382771:45382772:-_ENSMUSG00000022661_ENSMUST00000163230|mus_mus|mus_mus_mus_hu_True|18_68 (ssRNA)
RNA: B4 RNA with U50C, C68G, A69U, A73G
B13: chr1:151039735:151039736:+_ENSG00000213190_ENST00000368921|hu_mus|FALSE|FALSE (ssRNA)
RNA: GGGAGUUCUACAGUCCGACGAUCCCCAGGCCUUCCAGCUCCGACAGAUCCAGUUCUGGGAUGGGCAUCCUCCAGAAAAGAAAGGAGCUGUACUGGCUACUUACAGGGUCCCUCAUGAUCCCCUGUUAGCAAUGAAUGACUAGGCAACAGAGGAUUGAGCAUCA
B14: chr7:19156472:19156473:-_ENSG00000122691_ENST00000242261|hu_mus|FALSE|FALSE (ssRNA)
RNA: GGGAGUUCUACAGUCCGACGAUCGCUGCAGCUUGCCAUCUUGGAGUCCAGCUCGUCGCUCUGCAGGACCUGGUACAGGAAGUCGAUGUACCUGGCCGCCAGUUUGAGGGUCUGAAUCUUGCUCAGCUUGUCCGAGGGCAGCGUCAACAGAGGAUUGAGCAUCA

Where a chain is given by its changes, count along the chain named. The full ranking holds about 24,000 sequences; the median of “enrichment r” is about 0.99, and the highest 2% start at about 3.7. The sample as a whole holds a higher share of the highest values than the screen did.

These results are taken from paper PMC12136788.

This test concerns the target T1, UNK ZnF1-3. Description: nsRBNS (natural sequence RNA bind-n-seq); RBNS binding buffer (assumed for nsRBNS): 25 mM Tris pH 7.5, 150 mM KCl, 3 mM MgCl2, 0.01% Triton X-100, 500 ug/ml BSA, 20 U/ml SUPERase-In, 4 C; UNK is unkempt and MSI1 is Musashi-1; names of the RNAs are library labels; protein concentration not given here; high values mean tight binding.
Regarding B1, the binding signal is 0.682 enrichment R.

B2 gave a binding signal of 0.995 enrichment R.

Molecule B3 had a binding signal of 1.28 enrichment R.

The molecule B4 had a binding signal of 4.85 enrichment R.

Turning to B5, the binding signal came to 0.808 enrichment R.

As to B6, the binding signal stood at 0.647 enrichment R.

For B7, the binding signal turned out to be 0.444 enrichment R.

The molecule B8 gave a binding signal of 0.445 enrichment R.

B9 came in with a binding signal of 9.94 enrichment R.

In turn, B10 showed a binding signal of 0.848 enrichment R.

For the molecule B11, the binding signal is 0.4 enrichment R.

In turn, B12 displayed a binding signal of 5.64 enrichment R.

B13: the binding signal is 1.11 enrichment R.

The molecule B14 gave a binding signal of 0.84 enrichment R.
